Data taken from PubChem BioAssay (NCI).
The panel holds about 83,000 compounds, 20% with a hit somewhere; the sample as a whole holds those more often.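 Single-concentration screen, 48 h exposure, 96-well plates. Endpoint: percent growth. Below 10 = active.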 The source made the active and inactive calls.

Legend:
Experiment in all cases: NCI-60 one-dose screen, 48 h (100 = growth as untreated, 0 = no growth, -100 = all killed)
Settings in all cases: 10 µM unless noted
NCI-H23 lung = tested on: NCI-H23 lung
NCI-H226 lung = tested on: NCI-H226 lung
NCI-H322M lung = tested on: NCI-H322M lung
HOP-62 NSCLC = tested on: HOP-62 NSCLC
NCI-H460 lung = tested on: NCI-H460 lung
HOP-92 NSCLC = tested on: HOP-92 NSCLC
NCI-H522 lung = tested on: NCI-H522 lung
A549/ATCC NSCLC = tested on: A549/ATCC NSCLC
786-0 renal = tested on: 786-0 renal

Measured: growth

COc1ccc(/C=N/NC(=O)Cn2c(-c3ccc(S(C)(=O)=O)cc3)nc3cc(Cl)ccc32)cc1
active: NCI-H460 lung 7.74% | NCI-H522 lung 2.78%
inactive: NCI-H23 lung 29.9% | NCI-H226 lung 57.1% | NCI-H322M lung 51.4% | HOP-62 NSCLC 30.5% | HOP-92 NSCLC 49.3% | A549/ATCC NSCLC 17.4% | 786-0 renal 39.2%

C[C@@H]1C(=O)N(C[C@H](Cc2ccccc2)N(Cc2ccccc2)Cc2ccccc2)[C@]1(Cc1ccccc1)C(=O)OC(C)(C)C
inactive: NCI-H23 lung 42% | NCI-H226 lung 47.8% | NCI-H322M lung 87.9% | HOP-62 NSCLC 81.6% | NCI-H460 lung 54% | HOP-92 NSCLC 46.3% | NCI-H522 lung 50.9% | A549/ATCC NSCLC 60% | 786-0 renal 72.6%

O=C1Nc2ccccc2SC1c1ccccc1Cl (stereo unspecified)
inactive: NCI-H23 lung 102% | NCI-H226 lung 104% | NCI-H322M lung 95.6% | HOP-62 NSCLC 96.3% | NCI-H460 lung 116% | HOP-92 NSCLC 69.2% | NCI-H522 lung 103% | A549/ATCC NSCLC 90% | 786-0 renal 97.5%

COc1ccc(/C=C(\C#N)n2nnc3cc(F)c(F)cc32)c(OC)c1OC
inactive: NCI-H23 lung 71.8% | NCI-H226 lung 83% | NCI-H322M lung 76% | HOP-62 NSCLC 82.9% | NCI-H460 lung 71.4% | HOP-92 NSCLC 83.5% | NCI-H522 lung 51.4% | A549/ATCC NSCLC 84.2% | 786-0 renal 93.9%

CC(C)n1nc(C#Cc2cccc(O)c2)c2c(N)ncnc21
active: NCI-H23 lung -28.4% | NCI-H226 lung -41.8% | NCI-H322M lung -30.3% | HOP-62 NSCLC -52.5% | NCI-H460 lung -5.33% | HOP-92 NSCLC -70.5% | NCI-H522 lung -44.5% | A549/ATCC NSCLC -60% | 786-0 renal -72%

CCCCCCCCN(CCCCCCCC)C(=N)c1ccnc2ccccc12
active: NCI-H23 lung -66.4% | NCI-H322M lung -64.5% | HOP-62 NSCLC -85.7% | NCI-H460 lung -78% | HOP-92 NSCLC -21.2% | NCI-H522 lung -74.7% | A549/ATCC NSCLC -82.5% | 786-0 renal -100%
inactive: NCI-H226 lung 56.5%

CCOC(=O)c1c(C)nc2c(c1N)/C(=C/c1cc(OC)c(OC)c(OC)c1)C(=O)N2c1ccc(OC)cc1
inactive: NCI-H23 lung 78.8% | NCI-H226 lung 86.7% | NCI-H322M lung 88.4% | HOP-62 NSCLC 128% | NCI-H460 lung 48.5% | HOP-92 NSCLC 40.7% | NCI-H522 lung 50.4% | A549/ATCC NSCLC 88.8% | 786-0 renal 44.5%

CCCCCCCCn1cc(C2=C(c3coc4ccc(OC)cc34)C(=O)NC2=O)c2ccccc21
active: NCI-H226 lung -38.6%
inactive: NCI-H23 lung 54.4% | NCI-H322M lung 99% | HOP-62 NSCLC 116% | NCI-H460 lung 101% | HOP-92 NSCLC 94.2% | NCI-H522 lung 96.7% | A549/ATCC NSCLC 101% | 786-0 renal 104%

C[C@H]1[C@H]2C3=CC[C@@H]4[C@@]5(C)C/C(=C/c6ccncc6)C(=O)C(C)(C)[C@@H]5CC[C@@]4(C)[C@]3(C)CC[C@@]2(C(=O)N2CCN(C)CC2)CC[C@@H]1C
inactive: NCI-H23 lung 93.2% | NCI-H226 lung 85.5% | NCI-H322M lung 78.2% | HOP-62 NSCLC 74.7% | NCI-H460 lung 68.3% | HOP-92 NSCLC 42.8% | NCI-H522 lung 70% | A549/ATCC NSCLC 63.9% | 786-0 renal 81.4%

O=C(NCCOCCOCCOCCNC(=O)c1cc2c(o1)C(=O)c1ccccc1C2=O)NC12CC3CC(CC(C3)C1)C2
active: NCI-H23 lung -45.7% | NCI-H226 lung -80.4% | NCI-H322M lung -59.5% | HOP-62 NSCLC -58% | NCI-H460 lung -71% | NCI-H522 lung -27.7% | A549/ATCC NSCLC -47.6% | 786-0 renal 3.51%
inactive: HOP-92 NSCLC 43.5%

Cl.[Pt].[c-]1ccccc1-c1ccccn1.c1ccc(P(c2ccccc2)C([PH+](c2ccccc2)c2ccccc2)[PH+](c2ccccc2)c2ccccc2)cc1
active: NCI-H23 lung 5.59% | NCI-H226 lung 7.37% | NCI-H460 lung 5.2% | HOP-92 NSCLC -17% | NCI-H522 lung 9.94%
inactive: NCI-H322M lung 12.5% | HOP-62 NSCLC 25.1% | A549/ATCC NSCLC 14.6% | 786-0 renal 22.8%

COc1ccc(/C=C2\C=C(c3ccccc3)N(CCc3ccccc3)C2=O)cc1OC
active: NCI-H322M lung 8.42% | HOP-62 NSCLC -30% | HOP-92 NSCLC -4.05% | 786-0 renal 8.93%
inactive: NCI-H23 lung 68.4% | NCI-H226 lung 29.7% | NCI-H460 lung 20.5% | NCI-H522 lung 42.5% | A549/ATCC NSCLC 32.9%

CN(C)c1ccc(/C=C2\C=C(c3ccccc3)N(CCc3ccccc3)C2=O)cc1
inactive: NCI-H23 lung 64.2% | NCI-H226 lung 52.8% | NCI-H322M lung 71.9% | NCI-H460 lung 23.6% | HOP-92 NSCLC 51.2% | NCI-H522 lung 50.6% | A549/ATCC NSCLC 34.8% | 786-0 renal 48.9%
active: HOP-62 NSCLC -14%

CCNCCNc1cc(-c2cccc(C(F)(F)F)c2)c(C#N)c2nc3ccccc3n12
active: NCI-H23 lung -57.6% | NCI-H226 lung -67.2% | NCI-H322M lung -63.1% | HOP-62 NSCLC -75.1% | NCI-H460 lung -70.4% | HOP-92 NSCLC -58.1% | NCI-H522 lung -71.3% | A549/ATCC NSCLC -91.9% | 786-0 renal -88%

COc1cc(-c2ccc(-c3ccc(C(=N)N)nc3)s2)cc(OC)c1OC
inactive: NCI-H23 lung 72.2% | NCI-H226 lung 102% | NCI-H322M lung 70.3% | HOP-62 NSCLC 67.9% | NCI-H460 lung 25.7% | HOP-92 NSCLC 49% | NCI-H522 lung 77% | A549/ATCC NSCLC 61.3% | 786-0 renal 40.3%

CCOc1cc(N)ccc1C(=O)NCCCN(CC)CC
inactive: NCI-H23 lung 87.9% | NCI-H226 lung 93.6% | NCI-H322M lung 100% | HOP-62 NSCLC 98.3% | NCI-H460 lung 110% | HOP-92 NSCLC 90.6% | NCI-H522 lung 98.2% | A549/ATCC NSCLC 104% | 786-0 renal 100%

Clc1ccc(-c2nnc(Cn3ccnc3)o2)cc1
inactive: NCI-H23 lung 93.9% | NCI-H226 lung 102% | NCI-H322M lung 113% | HOP-62 NSCLC 89.3% | NCI-H460 lung 112% | HOP-92 NSCLC 132% | NCI-H522 lung 115% | A549/ATCC NSCLC 100% | 786-0 renal 94%

O=C1N/C(=N/O)S/C1=C/c1cn(-c2ccccc2)nc1-c1ccccc1
inactive: NCI-H23 lung 88.1% | NCI-H226 lung 91.9% | NCI-H322M lung 87.3% | HOP-62 NSCLC 98% | NCI-H460 lung 104% | HOP-92 NSCLC 107% | NCI-H522 lung 95.6% | A549/ATCC NSCLC 93.6% | 786-0 renal 83.7%

CCCc1nc2ccccn2c1Nc1ccc(C(=O)NO)cc1
inactive: NCI-H23 lung 61.4% | NCI-H226 lung 92.6% | NCI-H322M lung 97.4% | HOP-62 NSCLC 90.4% | NCI-H460 lung 85.9% | HOP-92 NSCLC 103% | NCI-H522 lung 64.9% | A549/ATCC NSCLC 97.1% | 786-0 renal 95.5%

COC(=O)CNC(=O)C(=O)c1c(O)c(O)c(C(C)C)c2cc(C)c(-c3c(C)cc4c(C(C)C)c(O)c(O)c(C(=O)C(=O)NCC(=O)OC)c4c3O)c(O)c12
inactive: NCI-H23 lung 17.8% | NCI-H226 lung 54.6% | NCI-H322M lung 22.1% | HOP-62 NSCLC 18.5% | A549/ATCC NSCLC 11% | 786-0 renal 33.9%
active: NCI-H460 lung 5.29% | HOP-92 NSCLC -7.96% | NCI-H522 lung -0.907%

CC12CC(C#N)CCC1O2 (stereo unspecified)
inactive: NCI-H23 lung 109% | NCI-H226 lung 115% | NCI-H322M lung 127% | HOP-62 NSCLC 108% | NCI-H460 lung 103% | HOP-92 NSCLC 93% | NCI-H522 lung 109% | A549/ATCC NSCLC 100% | 786-0 renal 102%

CCO/C=N/C1=C(C#N)C(c2ccc(OC)cc2)c2c(c3ccccc3n(C)c2=O)O1 (stereo unspecified)
inactive: NCI-H23 lung 101% | NCI-H226 lung 95.2% | NCI-H322M lung 101% | HOP-62 NSCLC 91.5% | NCI-H460 lung 105% | HOP-92 NSCLC 101% | NCI-H522 lung 90.2% | A549/ATCC NSCLC 97.8% | 786-0 renal 105%

CN(C)c1ccc(/C=N/NC(=O)COc2cc(=O)n(C)c3ccccc23)cc1
inactive: NCI-H23 lung 93.5% | NCI-H226 lung 105% | NCI-H322M lung 105% | HOP-62 NSCLC 95.7% | NCI-H460 lung 110% | HOP-92 NSCLC 93.5% | NCI-H522 lung 96.7% | A549/ATCC NSCLC 110% | 786-0 renal 105%

Cc1c(Cl)cccc1NS(=O)(=O)c1ccccc1
inactive: NCI-H23 lung 113% | NCI-H226 lung 93.1% | NCI-H322M lung 110% | HOP-62 NSCLC 112% | NCI-H460 lung 112% | HOP-92 NSCLC 89.2% | NCI-H522 lung 98.4% | A549/ATCC NSCLC 104% | 786-0 renal 106%

N#Cc1cccc(-c2nc3ccccn3c2NCCN2CCOCC2)c1
inactive: NCI-H23 lung 98.6% | NCI-H226 lung 93.6% | NCI-H322M lung 87.1% | HOP-62 NSCLC 72.5% | NCI-H460 lung 98.8% | HOP-92 NSCLC 93% | NCI-H522 lung 85.8% | A549/ATCC NSCLC 90.4% | 786-0 renal 96.1%

O=C(CCCCCCCn1cc(-c2cccnc2)nn1)Nc1ccccc1-c1ccccc1
inactive: NCI-H23 lung 63.6% | NCI-H226 lung 55.4% | NCI-H322M lung 65.3% | HOP-62 NSCLC 61.1% | NCI-H460 lung 29.3% | HOP-92 NSCLC 96.5% | NCI-H522 lung 27.5% | A549/ATCC NSCLC 36.9% | 786-0 renal 53.4%

CCOC(=O)c1ccc(NC(=O)CCCN(CC)CC)cc1
inactive: NCI-H23 lung 95.4% | NCI-H226 lung 103% | NCI-H322M lung 92.4% | HOP-62 NSCLC 101% | NCI-H460 lung 107% | HOP-92 NSCLC 78% | NCI-H522 lung 63.6% | A549/ATCC NSCLC 90.5% | 786-0 renal 87.2%

CC(=O)c1cc2c(o1)C(=O)c1ccccc1C2=O
active: NCI-H23 lung -33.2% | NCI-H226 lung -59.1% | NCI-H322M lung -92.7% | HOP-62 NSCLC -57.9% | NCI-H460 lung -71.8% | HOP-92 NSCLC -9.05% | NCI-H522 lung -56.8% | A549/ATCC NSCLC -44.4% | 786-0 renal -93.4%

CCc1cc(Cc2cc(CC)cc(C(C)(C)C)c2O)c(O)c(C(C)(C)C)c1
active: NCI-H460 lung 4.34% | HOP-92 NSCLC -22.6%
inactive: NCI-H23 lung 17.5% | NCI-H226 lung 48.6% | NCI-H322M lung 50% | HOP-62 NSCLC 34.7% | NCI-H522 lung 22.2% | A549/ATCC NSCLC 23.8% | 786-0 renal 23.6%
